The list is not random: actives were taken first. Their share in the collection is about 11%.
JMJD2A Tudor: JMJD2A Tudor domain (human) inhibition | AID 504339 | AlphaScreen JMJD2A-Tudor / H3K4me3 peptide binding | 390,000 tested, 4.4% active | O75164 | Potency, µM (doses to about 114 µM), inactives show top-dose activity change, negative = inhibition, actives largely listed as inhibitors; note: % is set by controls: 0 for no effect and ±100 for the full control effect; nearly all actives have a fitted effect of over 50% in size
HP1b chromo inh: blocks HP1-beta chromodomain binding to methylated histone tails. P83916. AlphaScreen HP1-beta / biotin-H3K9me3 peptide binding. Potency, µM (series often up to 114 µM), without a hit: at the highest dose activity change, negative = inhibition, usual class: inhibitors. 390,000 tested, 0.56% active. AID 540317; note: nearly all actives have a fitted effect of over 70% in size
Target sequence (P83916 whole entry, looked up): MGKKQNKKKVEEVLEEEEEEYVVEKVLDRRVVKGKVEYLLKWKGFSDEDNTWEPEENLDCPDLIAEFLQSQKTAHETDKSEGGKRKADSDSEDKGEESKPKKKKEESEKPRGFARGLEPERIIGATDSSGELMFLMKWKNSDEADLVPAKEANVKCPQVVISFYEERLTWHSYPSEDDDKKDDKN
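Compound inhibition of the preformed complex between 50 nM HP1-beta and 50 nM biotinylated H3K9me3 peptide was read by AlphaScreen. Buffer was PBS pH 7.4 with 0.01% Tween-20. Incubations ran 30 min at room temperature, with 10 ug/mL donor/acceptor beads.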
VDR inhibitor: vitamin D3 receptor (human) inhibition; P11473; VDR-SRC2-3 peptide fluorescence polarization, 2 h; Potency, µM, without a hit: max response, negative = inhibition, most hits filed as inhibitors; 400,000 tested, 0.93% active; AID 504847; note: % is set by controls: 0 for no effect and ±100 for the full control effect
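Measured by FP: displacement of SRC2-3 coactivator peptide from VDR by library compounds, following a two-hour ambient incubation.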
PLK1 PBD inh: blocks phosphopeptide binding to human PLK1 polo-box domain; P53350; Plk1 PBD binding of FITC phosphopeptide, fluorescence polarization; Potency, µM, for the others: max response, negative = inhibition, hits mostly inhibitors; 360,000 tested, 2.8% active; AID 720504; note: series mostly up to about 57 µM; % is set by controls: 0 for no effect and ±100 for the full control effect; nearly all actives have a fitted effect of over 65% in size
G9a block: blocks human histone lysine methyltransferase G9a; Q96KQ7; G9a H3K9 monomethylation, AlphaScreen, 2 h; Potency, µM (series often up to 102 µM), without a hit: at the highest dose activity, negative = inhibition, hits mostly inhibitors; 350,000 tested, 8.8% active; AID 504332; note: % is set by controls: 0 for no effect and ±100 for the full control effect; nearly all actives have a fitted effect of over 75% in size
Target sequence (Q96KQ7 913-1193 limits assumed): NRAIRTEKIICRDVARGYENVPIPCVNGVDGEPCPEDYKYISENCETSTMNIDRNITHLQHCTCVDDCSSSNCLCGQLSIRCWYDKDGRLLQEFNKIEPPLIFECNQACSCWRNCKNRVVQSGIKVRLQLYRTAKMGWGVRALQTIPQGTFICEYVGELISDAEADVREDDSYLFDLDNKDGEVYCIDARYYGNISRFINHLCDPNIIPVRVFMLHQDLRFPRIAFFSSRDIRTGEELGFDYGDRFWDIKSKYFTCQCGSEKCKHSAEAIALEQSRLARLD
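AlphaScreen detection with an anti-monomethyl H3K9 antibody quantified product after a 2 h room-temperature reaction containing 500 nM biotinylated H3K9 peptide, 20 µM SAM and 20 nM enzyme, which had been preincubated 15 min with compound.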
BAZ2B inh: blocks human BAZ2B | Q9UIF8 | AlphaScreen BAZ2B-H3K14Ac peptide displacement | Potency, µM (series often up to 114 µM), without a hit: top-dose activity change, negative = inhibition, most hits filed as inhibitors | 360,000 tested, 4.4% active | AID 504333; note: % is set by controls: 0 for no effect and ±100 for the full control effect; nearly all actives have a fitted effect of over 60% in size
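Protein-peptide AlphaScreen: BAZ2B 50 nM, b-H3K14Ac 50 nM, 1x PBS pH 7.4 + 0.01% Tween-20. Preincubation 30 min RT; cpd 30 min RT (top 110 uM); beads 20 min RT, light-protected.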
Active calls of the source: *; ? = inconclusive; nt = no result shown; [ ] = remark or other dose. Calls come from the whole dose curve; as a rule, active = well fitted curve in the direction sought with a large enough effect; inconclusive = small, poorly fitted or top-dose-only effect, or another doubt; inactive = no such curve, though single readings can be large; an effect the other way counts as inactive or inconclusive. Potency is the fitted concentration of half-maximal effect.

SMILES	JMJD2A Tudor	HP1b chromo inh	VDR inhibitor	PLK1 PBD inh	G9a block	BAZ2B inh
COC(=O)c1ccc(NS(=O)(=O)c2ccc3c(c2)n(C)c(=O)c(=O)n3C)cc1	-14%	5%	-8%	nt	5%[59 µM]	nt
Cc1cccc2c(C(=O)O)cc(-c3cccnc3)nc12	11%	45%	12%	-21%	7%	-31%
O=c1[nH]c(/C=C\c2ccc(O)cc2)nc(O)c1[N+](=O)[O-]	0%	48%	-26%	4%	71µM*	-26%
CCN(CC)CCOc1nc(C)nc2c1oc1ccccc12	?	27%	-3%	27µM*	50µM*	?
O=C(c1ccco1)N1CCN(Cc2ccc(Br)cc2)CC1	-5%	20%	-3%	0%	15%[2.33 µM]	-2%
Oc1ccc(/C=N/Nc2ccnc3cc(Cl)ccc23)cc1O	-12%[11.4 µM]	-19%	-7%	-12%	?	40µM*
CC(=O)N1/C(=C/c2ccc(N(C)C)cc2)C(=O)c2ccccc21	18µM*	22µM*	32µM*	-9%	11µM*	10µM*
COc1ccc2c(c1)C1C=CCC1C(c1cc3c(cc1Br)OCO3)N2 (configuration not stated)	22µM*	-44%	20%	-7%	40µM*	35µM*
Oc1c(C(c2ccccc2F)N2CCCC2)sc2nc(-c3ccco3)nn12 (configuration not stated)	-26%	16%	-3%	nt	8%[59 µM]	-9%
O=C(O)CC1CC(O)CCC1=O (configuration not stated)	nt	nt	nt	-9%	nt	nt
O=C(COC(=O)Cc1ccc(F)cc1)NCc1ccco1	-15%	54%	1%	-16%	?	50µM*
COc1ccc(CCNC(=O)c2ccc3c(c2)N(Cc2ccccc2F)C(=O)c2ccccc2S3(=O)=O)cc1OC	-19%	26%	-12%	nt	7.9µM*	-13%
COc1ccc(C2/C(=C(\O)c3ccc4c(c3)OCCO4)C(=O)C(=O)N2Cc2cccnc2)cc1OC (configuration not stated)	-23%	9%	7%	-7%	?	-30%
Cc1cc(C)cc(OCC(=O)N2N=C(c3cccnc3)CC2(O)C(F)(F)F)c1 (configuration not stated)	-10%	26%	-24%	1%	6%	-3%
Oc1ccc(/C=N/NC(=S)NCCN2CCOCC2)c(O)c1	56µM*	8%	-14%	3%	?	10µM*
COc1ccc(-c2cn3c(C)c(C(=O)Nc4cc(NC(C)=O)ccc4OC)sc3n2)cc1	-12%	5%	-2%	6%	14µM*	-23%
COc1ccc(N=C(C)C2=C(O)COC2=O)cc1	-14%	35%	8%	-4%	6.3µM*	-19%
CCCCn1c(-c2cccc3ccccc23)nc2cc3[nH]c(=O)c(C(C)C)nc3cc21	-8%	55%	-25%	-7%	nt	-39%
Cc1ccc(S(=O)(=O)c2nc(C)oc2NCc2ccccc2)cc1	nt	nt	nt	nt	8.9µM*	3%
Oc1ccccc1C(=S)N1CCN(C(=S)c2ccccc2O)CC1	-33%	?	-23%	24µM*	3.5µM*	6%
COCCN(C(=O)c1cc(-c2ccncc2)nc2ccccc12)c1c(N)n(CC(C)C)c(=O)[nH]c1=O	-7%	10%	5%	-3%	-23%	9%
CC(=O)N1CCc2cc(CNC(=O)Nc3ccc(Br)c(C)c3)ccc21	-18%	10%[57 µM]	1%	nt	-1%[59 µM]	-1%
O=S(=O)(c1cccc(-c2n[nH]c(=S)n2-c2ccccc2Cl)c1)N1CCOCC1	22µM*	23%	?	-23%	nt	nt
Cc1sc2ncn(/N=C/c3cn(-c4ccccc4)nc3-c3ccccc3)c(=O)c2c1C	-22%	15%	-9%	nt	nt	nt
CC1(C(=O)O)CCN1C(=O)c1cccc(OC(F)(F)F)c1 (configuration not stated)	nt	nt	nt	5%	nt	nt
SMILES	JMJD2A Tudor	HP1b chromo inh	VDR inhibitor	PLK1 PBD inh	G9a block	BAZ2B inh
CC(=O)Nc1ccc(C(=O)/C=C/c2ccco2)cc1	?	-26%	?	0%	10µM*	56µM*
CCOC(=O)c1ccccc1NC1(c2ccc(OC)cc2)C(=O)c2ccccc2C1=O	-34%	-8%	14%	nt	?	-27%[57.1 µM]
COc1cc2c(cc1OC)C(c1cc([N+](=O)[O-])ccc1O)NCC2 (configuration not stated)	-5%	47%	-5%	1%	nt	-28%
Cn1nc(-c2ccccc2)c(C(=O)NC(C(=O)O)c2ccccc2)c1Cl (configuration not stated)	-12%	23%	6%	-18%	nt	50µM*
Cc1ccc(C)c(N2CCN(Cc3csc(C)c3)CC2)c1	-30%	62%	12%	nt	?	?
CCC(CC)N1CCN(C(=O)c2cccc(Cl)c2)CC1	20µM*	?	20%	-9%	7.9µM*	56µM*
Cc1ccc(-n2sc3ccccc3c2=O)cc1S(=O)(=O)N1CCCCC1	7.9µM*	?	?	0.84µM*	0.89µM*	5.6µM*
Cc1cc(C)c(CN2CCC(N3CCC(C(=O)NCC4CCCO4)CC3)CC2)cc1C (configuration not stated)	?	14%	?	30µM*	-3%	-11%
Cc1ccc(Cc2nc3ccccc3nc2SCC(=O)N2CCN(c3ccc(F)cc3)CC2)cc1	-24%	29%[57 µM]	2%	nt	-35%[59 µM]	-23%
COc1cc2c(cc1OC)C(COc1ccc3c(C)cc(=O)oc3c1)N(C(=O)c1ccccc1C)CC2 (configuration not stated)	-10%	19%	16%	nt	1%[59 µM]	-7%
Cc1[nH]c2ccccc2c1/C=N/NC(=O)CNC(=O)c1ccccc1	-6%	12%	-5%	-1%	nt	-2%
C=CCOC(=O)C(=O)/C=C/c1ccc2c(c1)Cc1ccccc1-2	-31%	-5%	22µM*	?	-10%[12.7 µM]	?
Cc1ccc(S(=O)(=O)N2C(c3ccc(Cl)c(Cl)c3)CC=C(C(=O)O)C2c2ccc(Cl)cc2)cc1 (configuration not stated)	nt	nt	nt	27µM*	nt	nt
CN(C)S(=O)(=O)c1cccc(C(=O)Nc2cc(S(=O)(=O)N3CCOCC3)ccc2N2CCCC2)c1	-19%	?	45µM*	5.3µM*	nt	nt
COc1ccc2cc(C(=O)N3CCN(C)CC3)[nH]c2c1	-14%	14%	27%	-4%	1%	-1%
O=C1O/C(=C/Br)CCC1c1cccc2ccccc12 (configuration not stated)	nt	nt	18µM*	nt	27%[59 µM]	nt
Cc1cc(C)n2nc(SCc3cc(=O)oc4cc(O)ccc34)nc2n1	nt	nt	nt	nt	?	50µM*

Bioassay records as filed in PubChem.
